# In the supplement of paper PMC8728848:
# The entries come from a sample that favours the strongest signals as a whole.
# B1: PX9961C-bth-497-22-497 (Bacteroides thetaiotaomicron) (protein)
# chain: DWLDLNTTSSVETGQAIVTLDDAQIALNGIYRLASGHSYYGDNYWYYGDCRAADVQARITKGDGKRVSPYYEYNVLASDNLNIVLPWNTVYKVIRQTNNLIQKIESGSIQSSDTKELNRIKSEALVMRGLSLFNLTRLFGMPYTNDKGASLGVPIETSPSDPTHKPSRSTVAQCYEQVVSDMSNALSGLRQETSNGYINYWAAQALLSRVYLNMGEYQKAYDAATDVIKNNGGRYQLYSYEEYPNVWGQDFQSESLFELYITLSEPSGGTGGEGAPMVYANEATVDWNNLILSEDFLNLLNEDPKDVRHCLTKESVIENNTGLPAAAMHEKVYLAKFPGKTGDDPKTNNICIIRLSEVYLNAAEAGLKKGTDIEEAQGYLNDIISRRTTDTSQQVSTETFTLDRILKERRKELVGEGEVFYDYLRNGLAIERKGSWHLETLKASNAQKIEATDLRIALPIPQSEIDANPNIQQNPR
# Tests used:
# Test in all cases: glycan array binding signal (z-score within array); higher = stronger binding
# Conditions in all cases: glycan notation: IUPAC condensed, linker removed
# [1] = target: Fuc(a1-2)Gal(b1-3)GalNAc(a1-3)[Fuc(a1-2)]Gal(b1-4)GlcNAc
# Summary of the method: (§1)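 Columns mapping to the same glycan were averaged after glycan names were converted to IUPAC-condensed notation. The data come from 3228 arrays in the Consortium for Functional Glycomics database, limited to those with an available protein sequence. Binding is reported as a within-array Z-score averaged across arrays of one protein sequence and across linkers.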
# [2] = target: Fuc(a1-2)Gal(b1-3)GlcNAc(b1-3)[Fuc(a1-2)Gal(b1-3)GlcNAc(b1-6)]GalNAc
# Summary of the method: as §1
# [3] = target: Fuc(a1-2)Gal(b1-4)[Fuc(a1-3)]GlcNAc(b1-3)Gal(b1-4)[Fuc(a1-3)]GlcNAc(b1-3)Gal(b1-4)[Fuc(a1-3)]GlcNAc
# Summary of the method: as §1
# [4] = target: Fuc(a1-2)Gal(b1-4)[Fuc(a1-3)]GlcNAc(b1-3)[Neu5Ac(a2-6)Gal(b1-4)GlcNAc(b1-6)]Gal(b1-4)Glc
# Summary of the method: as §1
# Fuc(a1-2)Gal6S(b1-4)Glc = target: Fuc(a1-2)Gal6S(b1-4)Glc
# Summary of the method: as §1
# [5] = target: Fuc(a1-2)[Gal(a1-3)]Gal(b1-3)GalNAc
# Summary of the method: as §1
# [6] = target: Fuc(a1-2)[Gal(a1-3)]Gal(b1-3)GlcNAc(b1-2)Man(a1-3)[Fuc(a1-2)[Gal(a1-3)]Gal(b1-3)GlcNAc(b1-2)Man(a1-6)]Man(b1-4)GlcNAc(b1-4)GlcNAc
# Summary of the method: as §1
# [7] = target: Fuc(a1-2)[Gal(a1-3)]Gal(b1-4)GlcNAc(b1-3)[Fuc(a1-2)[Gal(a1-3)]Gal(b1-4)GlcNAc(b1-6)]GalNAc
# Summary of the method: as §1
# [8] = target: Fuc(a1-2)[Gal(a1-3)]Gal(b1-4)[Fuc(a1-3)]GlcNAc(b1-3)GalNAc
# Summary of the method: as §1
# [9] = target: Fuc(a1-2)[GalNAc(a1-3)]Gal(b1-3)GlcNAc
# Summary of the method: as §1
# [10] = target: Fuc(a1-3)[Gal(b1-4)]GlcNAc(b1-2)Man
# Summary of the method: as §1
# [11] = target: Fuc(a1-3)[Gal(b1-4)]GlcNAc(b1-6)GalNAc
# Summary of the method: as §1
# [12] = target: Fuc(a1-3)[GalNAc(b1-4)]GlcNAc
# Summary of the method: as §1
# [13] = target: Gal(a1-3)Gal(b1-4)GlcNAc(b1-3)GalNAc
# Summary of the method: as §1
# [14] = target: Gal(a1-3)[Gal(a1-4)]Gal(b1-4)GlcNAc
# Summary of the method: as §1
# [15] = target: Gal(b1-3)GalNAc(a1-3)[Fuc(a1-2)]Gal(b1-4)GlcNAc
# Summary of the method: as §1
# [16] = target: Gal(b1-3)GlcNAc(b1-2)[Gal(b1-3)GlcNAc(b1-6)]Man(a1-6)[Gal(b1-3)GlcNAc(b1-2)Man(a1-3)]Man(b1-4)GlcNAc(b1-4)GlcNAc
# Summary of the method: as §1
# [17] = target: Gal(b1-3)GlcNAc(b1-6)GalNAc
# Summary of the method: as §1
# [18] = target: Gal(b1-3)[Fuc(a1-4)]GlcNAc(b1-6)GalNAc
# Summary of the method: as §1
# [19] = target: Gal(b1-4)GalNAc(a1-3)[Fuc(a1-2)]Gal(b1-4)GlcNAc
# Summary of the method: as §1
# [20] = target: Gal(b1-4)GlcNAc(b1-2)Man(a1-6)Man(b1-4)GlcNAc(b1-4)GlcNAc
# Summary of the method: as §1
# [21] = target: Gal(b1-4)GlcNAc(b1-3)Gal(b1-4)GlcNAc(b1-2)Man(a1-3)[Gal(b1-4)GlcNAc(b1-3)Gal(b1-4)GlcNAc(b1-2)Man(a1-6)]Man(b1-4)GlcNAc(b1-4)GlcNAc
# Summary of the method: as §1
# [22] = target: Gal(b1-4)GlcNAc(b1-3)Gal(b1-4)GlcNAc(b1-2)[Gal(b1-4)GlcNAc(b1-3)Gal(b1-4)GlcNAc(b1-6)]Man(a1-6)[Gal(b1-4)GlcNAc(b1-3)Gal(b1-4)GlcNAc(b1-2)Man(a1-3)]Man(b1-4)GlcNAc(b1-4)GlcNAc
# Summary of the method: as §1
# [23] = target: Gal(b1-4)GlcNAc(b1-3)Gal(b1-4)GlcNAc(b1-2)[Gal(b1-4)GlcNAc(b1-3)Gal(b1-4)GlcNAc(b1-6)]Man(a1-6)[Gal(b1-4)GlcNAc(b1-3)Gal(b1-4)GlcNAc(b1-2)Man(a1-3)]Man(b1-4)GlcNAc(b1-4)[Fuc(a1-6)]GlcNAc
# Summary of the method: as §1
# [24] = target: Gal(b1-4)GlcNAc(b1-3)Gal(b1-4)GlcNAc(b1-3)Gal(b1-4)GlcNAc(b1-3)Gal(b1-4)GlcNAc(b1-2)[Gal(b1-4)GlcNAc(b1-3)Gal(b1-4)GlcNAc(b1-3)Gal(b1-4)GlcNAc(b1-3)Gal(b1-4)GlcNAc(b1-6)]Man(a1-6)[Gal(b1-4)GlcNAc(b1-3)Gal(b1-4)GlcNAc(b1-3)Gal(b1-4)GlcNAc(b1-3)Gal(b1-4)GlcNAc(b1-2)Man(a1-3)]Man(b1-4)GlcNAc(b1-4)[Fuc(a1-6)]GlcNAc
# Summary of the method: as §1
# [25] = target: Gal(b1-4)GlcNAc(b1-3)Gal(b1-4)GlcNAc(b1-3)Gal(b1-4)GlcNAc(b1-3)Gal(b1-4)GlcNAc(b1-3)Gal(b1-4)GlcNAc(b1-2)[Gal(b1-4)GlcNAc(b1-3)Gal(b1-4)GlcNAc(b1-3)Gal(b1-4)GlcNAc(b1-3)Gal(b1-4)GlcNAc(b1-3)Gal(b1-4)GlcNAc(b1-6)]Man(a1-6)[Gal(b1-4)GlcNAc(b1-3)Gal(b1-4)GlcNAc(b1-3)Gal(b1-4)GlcNAc(b1-3)Gal(b1-4)GlcNAc(b1-3)Gal(b1-4)GlcNAc(b1-2)Man(a1-3)]Man(b1-4)GlcNAc(b1-4)[Fuc(a1-6)]GlcNAc
# Summary of the method: as §1
# [26] = target: Gal(b1-4)GlcNAc(b1-6)Gal(b1-4)GlcNAc
# Summary of the method: as §1
# Gal3S(b1-3)GlcNAc = target: Gal3S(b1-3)GlcNAc
# Summary of the method: as §1
# Gal3S4S(b1-4)GlcNAc = target: Gal3S4S(b1-4)GlcNAc
# Summary of the method: as §1
binder,measurement,setting,value
B1,glycan array binding signal (z-score),[1],-0.6
same,glycan array binding signal (z-score),[2],0.12
same,glycan array binding signal (z-score),[3],-0.517
same,glycan array binding signal (z-score),[4],-0.648
same,glycan array binding signal (z-score),Fuc(a1-2)Gal6S(b1-4)Glc,-0.078
same,glycan array binding signal (z-score),[5],-0.3
same,glycan array binding signal (z-score),[6],1.08
same,glycan array binding signal (z-score),[7],-0.459
same,glycan array binding signal (z-score),[8],-0.284
same,glycan array binding signal (z-score),[9],-0.776
same,glycan array binding signal (z-score),[10],1.56
same,glycan array binding signal (z-score),[11],0.511
same,glycan array binding signal (z-score),[12],0.598
same,glycan array binding signal (z-score),[13],-0.646
same,glycan array binding signal (z-score),[14],2.48
same,glycan array binding signal (z-score),[15],-0.307
same,glycan array binding signal (z-score),[16],14.1
same,glycan array binding signal (z-score),[17],-0.427
same,glycan array binding signal (z-score),[18],-0.101
same,glycan array binding signal (z-score),[19],-0.203
same,glycan array binding signal (z-score),[20],-0.302
same,glycan array binding signal (z-score),[21],1.26
same,glycan array binding signal (z-score),[22],2.36
same,glycan array binding signal (z-score),[23],2.08
same,glycan array binding signal (z-score),[24],-0.171
same,glycan array binding signal (z-score),[25],7.33
same,glycan array binding signal (z-score),[26],-0.211
same,glycan array binding signal (z-score),Gal3S(b1-3)GlcNAc,-0.219
same,glycan array binding signal (z-score),Gal3S4S(b1-4)GlcNAc,0.105
